Most compounds without a hit are left out; they make up all but 0.9% or so of the library.
SSB-PriA inh – blocks PriA binding to SSB C-terminal tail; actives 0.6% (n = 430,000); AID 1272365; inhibition, % at 33 µM; AlphaScreen SSBct-PriA binding, biotinylated peptide; in the data active means inhibition mostly above about 37%, no sharp cut-off; inactive means mostly below about 20%
SARS 3CLpro inh-1 – SARS-CoV 3CLpro protease inhibition; P0C6X7; recombinant SARS-CoV 3CLpro, quenched FRET peptide cleavage; inhibition, % at 6 µM; actives 0.14% (n = 290,000); in the data active means inhibition above about 12%
MazEF act – activators of E. coli MazEF toxin-antitoxin RNase. activation, % at 20 µM. AID 504720. FAM/BHQ RNA-DNA oligo cleavage fluorescence, 5 h. actives 0.32% (n = 350,000). P0AE70; in the data active means activation above about 50%
Target sequence (P0AE70 whole entry, looked up): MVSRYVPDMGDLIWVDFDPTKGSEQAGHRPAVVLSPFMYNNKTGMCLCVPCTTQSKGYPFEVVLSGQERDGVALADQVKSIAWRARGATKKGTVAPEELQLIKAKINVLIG
Yp Topo-I inh – Y. pestis Topo-I inhibition via cleavage products; Y. pestis Topo-I cleavage product accumulation, plate reader; activity, % at 10 µM; actives 0.064% (n = 360,000); AID 504884; in the data active means activity above about 50%, passing the limit was not always enough
SARS 3CLpro inh-2 – SARS 3CLpro inhibition, confirmation assay | shares compounds with SARS 3CLpro inh-1 | inhibition, % at 6 µM | actives 36% (n = 380) | QFRET protease activity assay | AID 1879; in the data active means inhibition above about 13%
Hits are given with their value; 0 = inactive; - = not tested or not shown.

SMILES	SSB-PriA inh	SARS 3CLpro inh-1	MazEF act	Yp Topo-I inh	SARS 3CLpro inh-2
CCCC(=O)Oc1ccc2c(C)cc(=O)oc2c1	0	17.3	0	0	24.1
COc1ccc(NS(=O)(=O)c2ccc3oc(Nc4ccc5c(c4)OCCO5)nc3c2)cc1	0	13.3	0	0	0
Cc1ccc2[nH]c3c(c2c1)CN(C(=O)CN1c2ccc(F)cc2CCC1C)CC3 (configuration not stated)	0	44.2	0	0	28.0
O=C(CSc1nc(-c2ccccc2)[nH]c1S(=O)(=O)c1ccccc1)NCc1ccco1	0	-	-	-	-
O=C(CNC(=O)c1cccs1)N/N=C\c1cccs1	0	-	-	-	-
COCCN1CCCc2ccc(NC(=O)c3ccccc3Cl)cc21	0	-	-	-	-
CSc1cccc(NC(=O)Cc2ccccc2[N+](=O)[O-])c1	0	13.6	0	0	0
CCCCCn1c(CN2CCN(Cc3ccccc3)CC2)nc2c1c(=O)[nH]c(=O)n2C	0	12.6	0	0	0
Cc1cc(C)c(S(=O)(=O)/N=C2\C=C(Nc3ccc(C(=O)O)cc3)C(=O)c3ccccc32)c(C)c1	-	12.6	0	0	0
Cc1ccc(N)cc1S(N)(=O)=O	0	-	-	-	-
O=C(Oc1ccc(Br)cc1C(=O)/C=C/c1ccccc1F)c1ccco1	0	21.8	0	0	42.9
N#Cc1c(NC(=S)NC(=O)c2ccccc2)sc2c1CCC2	0	21.2	0	0	0
CC(C)(C)C1CCc2onc(C(=O)Nc3cccnc3)c2C1 (configuration not stated)	0	13.6	0	0	0
O=C(OCc1ccccc1)N1CCC2CC1c1cc(Cl)ccc12 (configuration not stated)	0	-	0	0	-
CC(Oc1ccc(Br)cc1)C(=O)Nc1nc(-c2ccccn2)cs1 (configuration not stated)	0	0	0	0	-
Cc1ccc(S(=O)(=O)N2CCN(S(=O)(=O)c3ccc4c(c3)OCCO4)CC2)cc1	0	12.3	0	0	0
O=C(NCCc1ccoc1)NCc1ccc(F)cc1	0	-	-	-	-
CC(C)CN(CCC(=O)O)CC(C)C	0	14.2	0	0	0
O=[N+]([O-])c1nn(-c2ccccc2)[n+]([O-])c1N1CCN(c2ccccc2)CC1	0	0	0	0	-
NC(=O)CCn1c(C(=O)c2ccc(Cl)cc2)c2ccccc2[n+]1[O-]	0	46.5	0	0	47.8
COc1c(Cl)cc(C(=O)NN)cc1Cl	0	16.2	0	0	17.3
CC(C)=CCc1c(O)cc2c(c1O)C(=O)CC(c1ccccc1)O2 (configuration not stated)	0	-	0	0	-
O=C(NCC1CCN(C(=O)c2cc3ccccc3o2)CC1)C(=O)Nc1cccc(C(F)(F)F)c1	0	-	-	-	-
Cc1ccc(C)c(OC(C)C(=O)Nc2nccs2)c1 (configuration not stated)	0	12.6	0	0	0
CC(C)(C)OC(=O)NCCC(=O)Oc1ccc2ccc(=O)oc2c1	0	28.9	0	0	59.2
SMILES	SSB-PriA inh	SARS 3CLpro inh-1	MazEF act	Yp Topo-I inh	SARS 3CLpro inh-2
Cc1c(C(N)=O)c(-c2ccccc2)nn1-c1ccccc1	0	0	0	0	-
O=[N+]([O-])/C=C/c1cn(Cc2ccccc2)c2ccccc12	0	12.6	0	0	0
Cc1ccc2[nH]c3c(c2c1)CN(C(=O)CN1CCN(c2cccc(C)c2C)CC1)CC3	0	0	0	0	-
CCOC(=O)c1sc2ncn(/N=C\N(C)C)c(=O)c2c1C	0	-	-	-	-
CN(C)CCCn1c(=S)[nH]c2ccccc2c1=O	0	0	0	0	-
CS(=O)(=O)N1CCC(C(=O)Nc2cnoc2)CC1	0	-	-	-	-
COC(=O)C1=C(C)NC(=S)NC1c1ccc(-c2ccccc2C(=O)OC)o1 (configuration not stated)	0	13.1	0	0	0
O=C(N/N=C\c1c(O)ccc2ccccc12)c1cncc(Br)c1	-	29.2	0	0	26.3
CC(C)(C)CC(C)(C)NC(=S)Nc1ccc2nc(-c3ccccn3)c(-c3ccccn3)nc2c1	0	0	0	0	-
O=C(NCc1cc(-c2ccc(Cl)cc2)on1)c1cc2ccccc2oc1=O	0	-	-	-	-
Cc1ccc(CCC(=O)O)cc1F	0	-	-	-	-
CCc1ccc(NC(=O)C2CCCN(S(=O)(=O)c3ccc4[nH]c(=O)ccc4c3)C2)cc1 (configuration not stated)	0	13.1	0	0	0
CC(C)c1ccc(S(=O)(=O)Nc2ccc(SC(F)F)cc2)cc1	0	12.8	0	0	0
CCOc1ccc(-n2ccnc2SCC(=O)N2CCCc3ccccc32)cc1	0	0	0	0	-
Cc1cc(NS(=O)(=O)N(C)C)no1	0	-	-	-	-
Cc1nnc(SCC(=O)NCc2ccccc2Cl)c2c1cnn2-c1ccccc1	0	-	-	-	-
O=C(CSc1ncnc2scc(-c3ccccc3)c12)Nc1ccc(C(=O)O)cc1	0	12.8	0	0	0
CN(C)c1nc(N)nc(-c2nc3ccccc3s2)n1	0	13.1	0	0	0
O=C(Oc1ccc2ccc(=O)oc2c1)c1cccs1	0	19.9	0	0	34.8
Cn1nc(-c2ccc(Cl)cc2)nc2c(=O)n(C)c(=O)nc1-2	-	18.1	-	-	48.3
C=CCN1C(=O)C(C)(C)COc2cc(NS(=O)(=O)c3ccc(C)c(Cl)c3)ccc21	0	-	-	-	-
CCCN(CCC)S(=O)(=O)c1ccc(C(=O)Oc2cc3c(C(=O)OCC)c(C)n(-c4ccccc4)c3c3ccccc23)cc1	0	-	-	-	-
Cn1nc(-c2ccccc2NC(=O)c2ccc(Cn3ccnc3)cc2)ccc1=O	0	-	-	-	-

Screening data: PubChem, several laboratories
